# Measurements: ChEMBL document CHEMBL4513216, “Probing the Open Global Health Chemical Diversity Library for Multistage-Active Starting Points for Next-Generation Antimalarials” (ACS Infect Dis, 2020)
# The campaign covered roughly 65,000 compounds. About 2,100 (3.2%) showed an effect of 50% or more. The median lay at about -52%. Many of the other results were omitted from the sample, so strong results are more common in it than they were.
# System: Plasmodium falciparum
# Experiment: Screen against P. falciparum Asexual Blood Stage (ABS), at 5uM
# Format: functional, Dd2
# Conditions: tested at 5 uM
row,SMILES,INHIBITION
1,COc1ccccc1-n1nc(CC(C)C)nc1Cc1nnc(N)s1,-59.7%
2,CC(=O)NCC(=O)N1CCn2cc(CN3CCCCC3)nc2C1,-144%
3,Cc1cnn(CCNCC(O)COc2ccc(Cl)cc2)c1 (stereo not drawn),-16.9%
4,O=C(Cc1ccccc1)C1CCCN(Cc2cncn2C2CCCC2)C1 (stereo not drawn),57.8%
5,CC(C)N1CCC(N2CCC(C(=O)N(C)C)CC2)CC1,-45.6%
6,O=C(Cc1ccncc1)N1C[C@H]2CC[C@@H](C1)N(Cc1ccccc1)C2=O,-99.2%
7,O=C(O)C1(Cc2ccc(-c3cccs3)cc2)CCNC1 (stereo not drawn),-44.3%
8,O=C(NCCN1CCCCC1)c1ccn(-c2ccccc2)n1,-37.9%
9,Cc1cccc(NC2CCN(C(=O)Nc3ccc(F)c(F)c3)CC2)n1,-20.3%
10,CN(C)S(=O)(=O)N1CCC(Oc2cccnn2)CC1,-57.2%
11,O=C(CCN1CCCO1)N1CC[C@@H](c2ccc3ccccc3c2)[C@H](O)C1,15.7%
12,CC(=O)Nc1nc(C(=O)N2CCCC(n3cncn3)C2)cs1 (stereo not drawn),-101%
13,CN(Cc1ccco1)[C@@H]1CN(Cc2nccn2C)[C@@H]2CCCO[C@H]12,-23.8%
14,Cn1cc(C2CCCN2Cc2csc(-c3ccccc3)n2)cn1 (stereo not drawn),53.8%
15,CO[C@H]1CN(C(C)C)C[C@@H]1NC(=O)c1cc(-c2ccccc2F)n[nH]1,-41.9%
16,O=C1CNc2ncnc(N3CCN(Cc4cccc(F)c4)CC3)c2N1,-56.6%
17,CC(=O)N[C@@H]1CN(C2CCN(c3cccc(Cl)c3)CC2)C[C@H]1C(C)C,-10.3%
18,CCc1cccc(N2CCC(NC(=O)c3ccncc3)CC2)c1,-62.9%
19,CC(C)[C@H](NS(C)(=O)=O)C(=O)NCc1cc(-c2ccco2)nn1C,-141%
20,Cc1cc(C)cc(CN2CCC3(CC2)CC(Nc2ncccn2)CO3)c1 (stereo not drawn),60.2%
21,CCCN1CCC(CNC(=O)C2(c3cc(C)cc(C)c3)CCC2)C1 (stereo not drawn),41.6%
22,Cn1cc(NC(=O)Cn2cc(-c3ccccc3)ncc2=O)cn1,-15.3%

row,SMILES,INHIBITION
1,O=C(N[C@]12CC1CN(C(=O)c1ccco1)C2)c1ccco1 (stereo partly drawn),37.7%
2,CC1(C(=O)NCc2cccnc2Oc2ccc(F)cc2F)CCCNC1 (stereo not drawn),21.1%
3,Cc1nc(C2CCCNC2)cc(N(C)CCc2ccccc2)n1 (stereo not drawn),53.5%
4,Cc1cnc(CNC2CCc3nc(C(C)C)nn3C2)cn1 (stereo not drawn),-20.3%
5,Cc1ccc(CN2CCC3(C2)C(=O)N(CC2CC2)c2ccccc23)s1 (stereo not drawn),-74.8%
6,c1ccc(OCCNC2=NCCCN2)cc1,16.3%
7,CN1CCC(N(CCc2ccccc2)C(=O)c2ccc(C#N)cc2)CC1,28.4%
8,CCc1cc(N2CCSCC2)n2nc(C)c(C)c2n1,-90.3%
9,Cc1cccc(CN2C(=O)CCC23CCN(Cc2ccoc2)CC3)n1,-81%
10,COCC1CC2(CCN(Cc3nccs3)CC2)CN1Cc1ccccn1 (stereo not drawn),1.23%
11,COc1c(CNCc2ccccc2Cn2cncn2)c(C)nn1C,3.03%
12,Cc1noc(Cl)c1CCC(=O)N1CCc2sccc2C1,54.4%
13,COc1cccc(CN2CCCC2c2cncc(Nc3nncs3)n2)c1 (stereo not drawn),-8.54%
14,Cc1cccc(CO[C@@H]2CO[C@@]3(CCN(S(=O)(=O)N(C)C)C3)C2)n1,-44.7%
15,N#Cc1cccc(C(=O)N2CCCC(O)(CO)CC2)c1 (stereo not drawn),-41.3%
16,CCc1ccc(C(=O)N2CCC(Nc3ccc(C)nn3)CC2)o1,-100%
17,CN(C)c1ncc(CNC(=O)Nc2ccc(C(F)(F)F)cc2)n1C,68.3%
18,O=C(Cn1ccnc1)N1C[C@@H]2CC[C@H](Oc3ccccc3Cl)[C@@H]2C1,-43.2%
19,O=C([C@H]1CCCN1)N1CC2(CCNCC2)c2cc(Cl)ccc21,60.3%
20,CN(CCO)c1nc(-c2ccccn2)nc2c1CCNC2,-79.2%
21,COCC(=O)N1C[C@H]2CN(Cc3cccc(F)c3)C(=O)[C@H]2C1,-63.1%
22,COc1cc(CNCC2CNc3ccnn3C2)ccn1 (stereo not drawn),-129%

row,SMILES,INHIBITION
1,CC(C1CCN(Cc2ccc(OC(F)F)cc2)CC1)N1CCOCC1 (stereo not drawn),-26.3%
2,Cc1cc(C)c2nc(C3CC3)cc(C(=O)N3CCCC3C(N)=O)c2c1 (stereo not drawn),-98.6%
3,COc1c(CNC2CCc3c(Cl)cccc32)c(C)nn1C (stereo not drawn),62.6%
4,c1ncn(CC2CCCN2Cc2cn3ccsc3n2)n1 (stereo not drawn),-64.9%
5,NC(=O)[C@@H]1CCCN1C(=O)c1cn(C/C=C/c2ccccc2)nn1,-88.2%
6,Cn1nccc1C(=O)Nc1cc(C(F)(F)F)c[nH]c1=O,56.5%
7,CCc1ccc(C(C)NC(=O)CN(C)Cc2ccc(C)o2)cc1 (stereo not drawn),13.3%
8,CN1CCN(C(=O)c2occc2CN2C(=O)Cc3ccccc32)CC1,54.3%
9,CC(C)(C)c1ccc(-n2ncc3c2CCCC3N)cc1 (stereo not drawn),31.8%
10,COCCOc1ccccc1C(=O)N1CCCC(c2cc(C)[nH]n2)C1 (stereo not drawn),-15.2%
11,Cn1cc(NC(=O)c2cccc(-n3cnnn3)c2)cn1,-36%
12,CCOCC1CN(C(=O)C2=CCCC2)Cc2cnn(C)c21 (stereo not drawn),-16.8%
13,Cc1ccc(CN2CCN(c3nc4c(s3)c(C)nn4C)C(C)C2=O)cc1 (stereo not drawn),69.8%
14,c1cc(CNCc2ccnc(N3CCOCC3)c2)c2c(c1)OCO2,-31.4%
15,CCn1ncc(-c2cc(C(F)(F)F)nc(N3CCC(N)CC3)n2)c1C,65.2%
16,COc1ccc(CC2CN(C3CCSCC3)CCO2)cc1 (stereo not drawn),-96.7%
17,COc1ccc(CN(Cc2ccsc2)CC2CCCO2)cn1 (stereo not drawn),-101%
18,Cc1cnn(CCNCC(O)COc2cc(Cl)ccc2Cl)c1 (stereo not drawn),58%
19,CCCn1ncc(CN(CCN(C)C)Cc2ccsc2)c1C,54.5%
20,Cn1cnc(S(=O)(=O)NCCCN2CCCC2)c1Cl,-29.7%
21,COc1ccc(CN2CCCN(C(=O)C(C)n3ccnc3)CC2)cc1 (stereo not drawn),63.1%
22,COc1ccc(F)cc1S(=O)(=O)NCC(c1cccn1C)N(C)C (stereo not drawn),-7.7%

row,SMILES,INHIBITION
1,CC1(C)CC(N(Cc2cccnc2)Cc2cccnc2)CC(C)(C)N1,-5.22%
2,Cn1cc(CN2CCCN(C(=O)c3cc(Cl)cn3C)CC2)cn1,-7.21%
3,CC1CCCN(CCNC(=O)c2scnc2Cl)C1 (stereo not drawn),-37.9%
4,O=C(NC1=NCCCN1c1ccc(Cl)cc1)c1cccc(Cl)c1,-55.5%
5,Fc1cccc(C(NCc2ncc[nH]2)c2ccccc2)c1 (stereo not drawn),69.1%
6,Cc1ccc2ncccc2c1CN1CC[C@H](N(C)C)[C@H](CCC(=O)O)C1,-3.92%
7,CC(C)C(=O)NCCc1nc(-c2ccncc2)n[nH]1,-11.5%
8,CCOCCN1CCN(Cc2cccc(C(=O)N(C)C)c2)CC1,-117%
9,Fc1ccc(N2CCCN(c3ccc(Cn4ccnc4)cn3)CC2)cc1,60.2%
10,CCOc1cccc(C(=O)Nc2ccncc2)c1,-39.7%
11,Cc1ccc(-c2nc(CN3CCc4c(ncn4C)C3)cs2)o1,-159%
12,CC(C)c1n[nH]c(C(=O)Nc2ccncc2)c1Br,-163%
13,CCC(CO)N(CC=C(C)C)Cc1ccsc1 (stereo not drawn),23.4%
14,Cc1cc(NC(=O)N(C)CCN2CCN(c3ccccc3)CC2)on1,-47.3%
15,COc1nccnc1-c1cc(NC2CCCC2)nc2[nH]ccc12,18.8%
16,CN(C)C(=O)NCc1ncn2c1CN(Cc1cccs1)CCC2,-61.4%
17,Cc1oc(-c2ccco2)nc1CN1CCCC(Cn2cncn2)C1 (stereo not drawn),56.4%
18,O=C(c1cc(-c2ccn(CC3CC3)n2)n2ccccc12)N1CCOCC1,69.5%
19,O=C(O)c1cc(-c2ccncc2F)cc(S(=O)(=O)N2CCCCCC2)c1,-154%
20,COc1cccc(-c2ccnc(C3CCNCC3)c2)c1,-73.8%
21,N#Cc1c(Cl)nsc1NCCCN1C(=O)COc2ccccc21,58.1%
22,O=C(c1ccsc1)N1C[C@@H]2OCCN(CCN3CCCC3)[C@@H]2C1,-116%

row,SMILES,INHIBITION
1,CS(=O)(=O)NC[C@]12COC[C@H]1CN(C(=O)C1CC(F)(F)C1)C2,-80.1%
2,COCCN(Cc1sccc1C)C(=O)C1CCN(C(C)C)CC1,57.7%
3,COc1ccc2nnc(CCCC(=O)NCCc3ccccn3)n2n1,-138%
4,Cc1noc(C)c1C(=O)N1Cc2ncn(C)c2C(COCC2CC2)C1 (stereo not drawn),-98.5%
5,COCC(=O)N1CCC(C(=O)c2cc(C)cnc2N)CC1,-65.6%
6,O=C(Nc1ccc2c(c1)C(=O)NC2=O)c1cccs1,-80.7%
7,CN1CCN(c2ccncc2S(=O)(=O)N2CCCCC2)CC1,-92.3%
8,CN(C)c1ccc(C(CNS(=O)(=O)c2cccs2)N2CCCC2)cc1 (stereo not drawn),54.2%
9,CCCn1ccnc1CN1CCc2[nH]cnc2C1Cc1ccccc1 (stereo not drawn),66.5%
10,Cn1nc(CNC(=O)c2ccc3nsnc3c2)c2c1CCOC2,-37.5%
11,CC(C)CCN1C(=O)c2ccc(C(=O)NCCc3c[nH]cn3)cc2C1=O,-19.2%
12,Fc1cccc(OC2CCN(Cc3ncc[nH]3)CC2)c1,36.9%
13,CNS(=O)(=O)c1cccc(C(C)NCc2ccncc2)c1 (stereo not drawn),-51.1%
14,CCc1c(C)sc2ncnc(N3CC[C@@H](N4CCOCC4)[C@H](O)C3)c12,-2.01%
15,CCc1ccc(CN2C[C@@H]3OCCN(c4ccnc(N(C)C)n4)[C@@H]3C2)o1,9.71%
16,O=C(NC1CCC1)[C@@H]1CCO[C@@H]2CCN(CCc3ccccc3)C[C@H]21,36.5%
17,CCNC(=O)CCC(=O)NC(Cc1ccccc1)c1sccc1C (stereo not drawn),-32.2%
18,Cc1noc(C(C)C)c1C(=O)NCC1CCN(c2ccccc2)C1 (stereo not drawn),35.6%
19,Cc1cccc(CN2CCC3(CCN(c4ncccn4)C3)C2=O)c1 (stereo not drawn),-63.6%
20,Cc1cccc(CN(Cc2cccnc2)C2CC(C)(C)NC(C)(C)C2)n1,42.9%
